# Activity calls are given as the source filed them. Rule for the calls: active = hit-call score of the fitted dose curve at least 0.9, where 1 is the maximum; inactive = score below 0.9.
# Assays:
# [1] = ATG_EGR_CIS: Attagene CIS-FACTORIAL HepG2 Assay for human Early Growth Response 1 (EGR1) (AID 2282938); conditions: HepG2 Attagene CIS-FACTORIAL EGR reporter mRNA; actives raise or lower the signal
# Procedure, shortened: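 Activity is taken as induction or loss of reporter mRNA versus DMSO, fitted bidirectionally. Transcripts from cis-regulated reporter units in transiently transfected HepG2 were measured after 24 h by RT-PCR with capillary electrophoresis.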
# [2] = ATG_M_19_CIS: Attagene CIS-FACTORIAL HepG2 Assay for M19 Transcription Factor (Internal Marker) (AID 2282939); conditions: HepG2 Attagene CIS-FACTORIAL M19 internal marker reporter; actives raise or lower the signal
# Procedure, shortened: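 Chemical-treated HepG2 (24 h) with MRTU constructs; reporter transcripts detected by fluorescent RT-PCR fragment analysis on capillary electrophoresis. Internal background marker, DMSO as baseline.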
# [3] = target: Hepatocyte nuclear factor 3-beta (Homo sapiens) (UniProt Q9Y261); experiment: ATG_FoxA2_CIS: Attagene CIS-FACTORIAL HepG2 Assay for human Forkhead box A2 (FOXA2) (AID 2282942); conditions: HepG2 cis-reporter transcription factor activity, 24 h; actives raise or lower the signal
# Procedure, shortened: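 Reporter transcript induction is measured by fluorescence after capillary electrophoresis of RT-PCR products from HepG2 cells exposed 24 h. Cis-regulated reporter units report endogenous factor activity; curves fitted both directions against DMSO.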
# [4] = ATG_FoxO_CIS: Attagene CIS-FACTORIAL HepG2 Assay for human Forkhead box O (FoxO) (AID 2282943); conditions: HepG2 Attagene cis-reporter, FoxO element, mRNA; actives raise or lower the signal
# Procedure, shortened: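 Endogenous transcription factor activity read from multiplexed cis-promoter reporter transcripts in transiently transfected HepG2, 24 h after dosing. Reporter RNA measured via RT-PCR plus capillary electrophoresis of FAM-labeled products; gain or loss relative to DMSO.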
# [5] = ATG_GATA_CIS: Attagene CIS-FACTORIAL HepG2 Assay for human GATA Binding Protein (AID 2282944); conditions: HepG2 GATA cis-element reporter, Attagene multiplex mRNA; actives raise or lower the signal
# Procedure, shortened: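 Transfected cis-reporter HepG2 cells were treated with chemicals for 24 hours. Total RNA was then converted to cDNA, amplified with reporter-specific primers and analysed by fluorescent capillary electrophoresis, using DMSO-treated wells as baseline.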
# [6] = ATG_GLI_CIS: Attagene CIS-FACTORIAL HepG2 Assay for human Zinc Finger Protein GLI1 (AID 2282945); conditions: HepG2, Attagene cis-factorial reporter mRNA, GLI element; actives raise or lower the signal
# Procedure, shortened: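 Bidirectional curve fits relative to DMSO, using reporter mRNA levels from RT-PCR plus capillary electrophoresis. Cells were HepG2 transiently carrying cis-regulated reporter constructs, harvested 24 h after dosing.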
# [7] = target: Bile acid receptor (Homo sapiens) (UniProt Q96RI1); experiment: ATG_IR1_CIS: Attagene CIS-FACTORIAL HepG2 Assay for human Nuclear Receptor Subfamily 1 Group H Member 4 (NR1H4), IR1 submotif (AID 2282946); conditions: IR1 reporter transcription, actives raise or lower the signal
# Procedure, shortened: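 HepG2 cells transiently transfected with multiplexed cis-element reporter units read endogenous transcription factor activity. After 24 h compound exposure, reporter mRNA was quantified by RT-PCR, fluorescent labelling, HpaI digestion and capillary electrophoresis; bidirectional fitting versus DMSO baseline.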
# [8] = ATG_GRE_CIS: Attagene CIS-FACTORIAL HepG2 Assay for human Glucocorticoid Response Elements (GRE) (AID 2282947); conditions: HepG2 GRE cis-reporter, Attagene multiplex mRNA; actives raise or lower the signal
# Procedure, shortened: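 Reporter transcripts read by RT-PCR with capillary electrophoresis fluorescence after a 24 h chemical exposure of HepG2 cells transiently transfected with multiple cis-element reporter units. Gain or loss fitted against DMSO.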
# [9] = ATG_Ets_CIS: Attagene CIS-FACTORIAL HepG2 Assay for human Erythroblast Transformation Specific (ETS) (AID 2282941); conditions: HepG2 ETS cis-reporter transcription, actives raise or lower the signal
# Procedure, shortened: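 Endogenous transcription factor activity read as reporter mRNA via RT-PCR and capillary electrophoresis, with gain or loss fitted bidirectionally against DMSO. Human HepG2 liver cells, transiently transfected CIS reporter constructs, 24 h exposure.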
# Sequence of Hepatocyte nuclear factor 3-beta (Homo sapiens) (Q9Y261 whole entry, looked up): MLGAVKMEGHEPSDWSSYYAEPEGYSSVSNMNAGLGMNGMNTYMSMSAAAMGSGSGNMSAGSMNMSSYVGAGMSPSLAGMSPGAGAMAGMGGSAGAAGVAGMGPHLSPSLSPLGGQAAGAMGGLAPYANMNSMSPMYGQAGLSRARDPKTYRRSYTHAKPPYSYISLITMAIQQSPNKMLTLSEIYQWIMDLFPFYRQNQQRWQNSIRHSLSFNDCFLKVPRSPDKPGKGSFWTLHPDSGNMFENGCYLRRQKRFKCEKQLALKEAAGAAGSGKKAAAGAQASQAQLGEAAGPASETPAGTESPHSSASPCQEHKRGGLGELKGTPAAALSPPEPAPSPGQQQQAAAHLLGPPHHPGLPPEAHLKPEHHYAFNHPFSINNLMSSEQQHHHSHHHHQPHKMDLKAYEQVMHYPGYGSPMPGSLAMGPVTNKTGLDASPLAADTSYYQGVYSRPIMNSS
# Sequence of Bile acid receptor (Homo sapiens) (Q96RI1 whole entry, looked up): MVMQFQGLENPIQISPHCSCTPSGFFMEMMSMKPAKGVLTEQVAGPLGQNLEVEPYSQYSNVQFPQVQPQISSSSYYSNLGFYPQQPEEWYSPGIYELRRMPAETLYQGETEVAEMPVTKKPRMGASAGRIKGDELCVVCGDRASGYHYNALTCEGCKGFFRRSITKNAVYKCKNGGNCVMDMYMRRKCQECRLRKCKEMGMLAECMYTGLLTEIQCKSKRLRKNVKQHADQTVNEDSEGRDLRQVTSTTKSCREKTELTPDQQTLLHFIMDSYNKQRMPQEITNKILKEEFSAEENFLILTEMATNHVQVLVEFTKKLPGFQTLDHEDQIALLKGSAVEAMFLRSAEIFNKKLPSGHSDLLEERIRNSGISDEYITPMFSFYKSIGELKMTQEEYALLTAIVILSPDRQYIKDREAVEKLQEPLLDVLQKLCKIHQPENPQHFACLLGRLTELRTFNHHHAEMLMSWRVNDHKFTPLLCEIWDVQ
SMILES,outcome [1],outcome [2],outcome [3],outcome [4],outcome [5],outcome [6],outcome [7],outcome [8],outcome [9],AC50 [1],AC50 [2],AC50 [8],AC50 [9]
CCN(CC)C(=O)Cl,inactive,inactive,inactive,inactive,inactive,inactive,inactive,inactive,–,–,–,–,–
CC(=O)C=C(C)C,inactive,inactive,inactive,inactive,inactive,inactive,–,inactive,inactive,–,–,–,–
CCNc1nc(NC(C)(C)C)nc(SC)n1,inactive,inactive,inactive,inactive,inactive,inactive,inactive,inactive,inactive,–,–,–,–
N#CN=C(N)N,inactive,inactive,inactive,inactive,inactive,–,inactive,–,inactive,–,–,–,–
O=C(Nc1ccc2[nH]ccc2c1)c1cc2cc(F)ccc2n1Cc1cccc(F)c1,–,–,inactive,inactive,inactive,inactive,–,–,–,11 µM (active),13.7 µM (active),17.6 µM (active),–
CCOP(=O)(CN(CCO)CCO)OCC,inactive,inactive,–,inactive,inactive,inactive,–,inactive,–,–,–,–,–
O=[N+]([O-])c1ccc(O)c([N+](=O)[O-])c1,inactive,inactive,inactive,inactive,inactive,inactive,–,–,–,–,–,–,–
CCCCC(CC)CO[N+](=O)[O-] (centres undefined),inactive,inactive,inactive,inactive,inactive,inactive,–,inactive,–,–,–,–,–
CC1(C)CCC(Cc2ccc(Cl)cc2)C1(O)Cn1cncn1 (centres undefined),inactive,inactive,inactive,inactive,inactive,inactive,inactive,–,–,–,–,–,–
C[C@@H]1C[C@@H]([C@H](O)CC2CC(=O)NC(=O)C2)C(=O)[C@@H](C)C1,inactive,inactive,–,–,inactive,inactive,–,–,–,–,–,–,6.31 µM (active) [middle of 4 runs]
C=CCc1ccc(OC)cc1,inactive,inactive,–,inactive,inactive,inactive,–,–,–,–,–,–,–
CC(C)(OO)c1ccccc1,inactive,inactive,inactive,inactive,inactive,–,inactive,inactive,–,–,–,–,–
CC12CC1(C)C(=O)N(c1cc(Cl)cc(Cl)c1)C2=O (centres undefined),inactive,inactive,–,inactive,inactive,–,–,inactive,–,–,–,–,–
Clc1ccc(C2(Cn3cncn3)CC(Br)CO2)c(Cl)c1 (centres undefined),inactive,inactive,inactive,inactive,inactive,inactive,–,inactive,–,–,–,–,–
ClCc1cccnc1,–,inactive,inactive,inactive,inactive,inactive,inactive,–,–,58.6 µM (active),–,72.5 µM (active),81.3 µM (active)
CCCCCCCCCl,inactive,inactive,inactive,inactive,inactive,inactive,–,inactive,inactive,–,–,–,–
Nc1cccc(Cl)c1,inactive,inactive,–,inactive,inactive,inactive,inactive,–,inactive,–,–,–,–
O=c1[nH]c(=O)[nH]c(=O)[nH]1,inactive,inactive,–,inactive,inactive,–,–,inactive,inactive,–,–,–,–

SMILES,outcome [1],outcome [2],outcome [3],outcome [4],outcome [5],outcome [6],outcome [7],outcome [8],outcome [9],AC50 [1],AC50 [2],AC50 [8],AC50 [9]
Cc1cc(=O)[nH]o1,inactive,inactive,inactive,inactive,inactive,inactive,–,inactive,–,–,–,–,–
Cn1sc(Cl)cc1=O,inactive,inactive,–,inactive,inactive,inactive,inactive,inactive,inactive,–,–,–,–
CN(C)N=O,inactive,inactive,–,inactive,inactive,inactive,inactive,inactive,inactive,–,–,–,–
N#Cc1ccccn1,inactive,inactive,–,inactive,inactive,inactive,–,–,inactive,–,–,–,–
CN(CCCC(=O)c1cccnc1)N=O,inactive,inactive,–,inactive,inactive,–,inactive,inactive,inactive,–,–,–,–
CC(C#N)CCC#N (centres undefined),inactive,inactive,inactive,inactive,inactive,–,–,inactive,inactive,–,–,–,–
Clc1ccc(COC(Cn2ccnc2)c2ccc(Cl)cc2Cl)cc1 (centres undefined),inactive,inactive,inactive,inactive,inactive,–,inactive,inactive,inactive,–,–,–,–
C=CC#N,inactive,inactive,inactive,inactive,inactive,inactive,–,inactive,inactive,–,–,–,–
O=C(NCO)NCO,inactive,inactive,–,inactive,inactive,inactive,–,inactive,inactive,–,–,–,–
O=C(O)C(Cl)(Cl)Cl,inactive,inactive,–,inactive,inactive,–,–,–,inactive,–,–,–,–
CC(C)(C)c1cc(O)ccc1O,–,inactive,inactive,inactive,inactive,inactive,inactive,inactive,inactive,120 µM (active),–,–,–
COc1cc(OC)nc(NC(=O)NS(=O)(=O)c2ncccc2C(=O)N(C)C)n1,inactive,inactive,inactive,inactive,inactive,inactive,–,inactive,inactive,–,–,–,–
CCCCCCCCc1ccc(O)cc1,inactive,inactive,–,inactive,inactive,inactive,–,inactive,–,–,–,–,–
C[C@]12CCC(=O)C[C@@H]1CC[C@@H]1[C@@H]2CC[C@]2(C)[C@@H](O)CC[C@@H]12,inactive,inactive,inactive,inactive,inactive,inactive,–,inactive,inactive,–,–,–,–
CCCCCCCCC(=O)NCc1ccc(O)c(OC)c1,inactive,inactive,inactive,inactive,inactive,–,–,inactive,inactive,–,–,–,–
NC(=S)Nc1ccccc1,inactive,inactive,inactive,inactive,inactive,inactive,–,inactive,inactive,–,–,–,–
O=C1CCCN1,inactive,inactive,inactive,inactive,inactive,inactive,–,inactive,inactive,–,–,–,–

# — PubChem BioAssay (EPA / NIEHS)
